This note sets out measurements from PubChem BioAssay.

Experiment [1] concerns Plasmodium falciparum Sir2 (PF13_0152, Sir2A). The experiment in a line: pfSir2 binders on small-molecule microarrays, primary screen, biochemical, small-molecule microarray, 635 nm fluorescence (AID 1098).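 Further: score merges spot fluorescence intensity with its signal-to-noise ratio.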 Particulars: small-molecule microarray binding, fluorescence 635 nm; higher = more signal.
Experiment [2] can be described thus: small-molecule microarray binders of probe aDKK1, primary screen, biochemical, biotinylated probe, 635/667 nm fluorescence (AID 1099).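 Further: score merges 667nm spot fluorescence with signal to noise across triplicate slides.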 Particulars: higher = more signal.
A short description of experiment [3]: small-molecule microarray binders of probe aCHRDL2, primary screen, biochemical, biotinylated probe, 635/667 nm fluorescence (AID 1100). The settings on record: higher = more signal.
Experiment [4] can be described thus: splicing luciferase reporter signal modulators, primary screen, spliceosome inhibition project, cell-based, HEK293, splice +/- reporter (AID 1101).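 Further: HEK293 cells carrying a splicing-competent luciferase reporter gene; test concentration not given here.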 Particulars: luminescence, 24 h, higher = more signal, called active from +8 up or from −8 down. Background: Reporter assays use an easily measured gene product as a stand-in for the process of interest.
In experiment [5] the target is Fibroblast growth factor 10 (Homo sapiens) (UniProt O15520). In words: FGF10 binders on small-molecule microarrays, primary screen, biochemical, small-molecule microarray, 635 nm fluorescence (AID 1102). Particulars: FGF10 binding, fluorescence 635 nm, higher = more signal.
Experiment [6] relates to glycogen synthase kinase-3 (GSK3A per assay name; protocol says GSK3B). The experiment in a line: GSK3 binders on small-molecule microarrays, primary screen, biochemical, small-molecule microarray, 635 nm fluorescence, GSK3A (AID 1103). Further: the record names both GSK3A and GSK3B. The settings on record: small-molecule microarray binding, fluorescence 635 nm; higher = more signal.
Experiment [7] addresses Epidermal growth factor receptor (Homo sapiens) (UniProt P00533). In words: EGFR binders on small-molecule microarrays, primary screen, biochemical, small-molecule microarray, 635 nm fluorescence (AID 1104).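 Further: score merges 667 nm emission intensity with spot signal to noise over triplicate slides.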 The settings on record: EGFR binding, higher = more signal.
Experiment [8] deals with Follistatin-related protein 3 (Homo sapiens) (UniProt O95633). In words: FSTL3 binders on small-molecule microarrays, primary screen, biochemical, small-molecule microarray, 635 nm fluorescence (AID 1105).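 Further: score merges emission near 667 nm and signal to noise per printed spot across three slides.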 The settings on record: FSTL3 binding, higher = more signal.
Experiment [9] has as its target Dickkopf-related protein 1 (Homo sapiens) (UniProt O94907). The experiment in a line: DKK1 binders on small-molecule microarrays, primary screen, biochemical, small-molecule microarray, 635 nm fluorescence scan (AID 1106).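 Further: score merges emission near 667 nm with signal to noise over three replicate slides.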 The settings on record: DKK1 binding, higher = more signal.
For experiment [10], the system named is Inhibin beta A chain (activin A). The experiment in a line: INHBA (activin A) binders on microarrays, primary screen, biochemical, small-molecule microarray, 635 nm fluorescence scan (AID 1107).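 Further: mouse activin A protein probed at 4.33 µg/mL on printed slides; score merges bound-protein fluorescence near 667 nm with spot signal-to-noise.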 Particulars: small-molecule microarray binding, higher = more signal.
For experiment [11], the system named is Human papillomavirus type 1a protein E7 (residues 44-93). The experiment in a line: HPV1a E7 fragment binders on microarrays, primary screen, biochemical, small-molecule microarray, residues 44-93, 635 nm fluorescence (AID 1108).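 Further: E7 fragment applied at 1 µg/mL in TBST for 1 h at 4 C; score combines spot fluorescence with its signal to noise ratio.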 The settings on record: small-molecule microarray binding, fluorescence 635 nm; higher = more signal.
Experiment [12] in a line: modulators of HCV replicon luciferase signal, primary screen, HCV replication inhibitor project, Huh7 cells, luciferase reporter (AID 1109).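 Further: huh7 hepatoma cells harbouring a luciferase neomycin HCV replicon reporter; luciferase luminescence as measure of HCV replicon replication; test concentration not given here.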 Particulars: 48 h, higher = more signal.
For experiment [13], the target named is Left-right determination factor 2 (Homo sapiens) (UniProt O00292). The experiment in a line: LEFTY2 binders on small-molecule microarrays, primary screen, biochemical, small-molecule microarray, 635 nm fluorescence scan (AID 1110). Particulars: LEFTY2 binding, higher = more signal.
Experiment [14] addresses Calmodulin-1 (Homo sapiens) (UniProt P0DP23). The experiment in a line: CALM1 binders on microarrays, EGTA buffer, profiling panel, biochemical, small-molecule microarray, Cy5-labelled CALM1 (AID 1111).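 Further: labelled calmodulin applied in Tris saline Tween buffer holding calcium plus EGTA and DTT.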 The settings on record: Cy5-CALM1 binding fluorescence, higher = more signal.
For experiment [15] the target is unchanged. The experiment in a line: calcium-bound CALM1 binders on microarrays, profiling panel, artefact control for SMM control-protein annotation, biochemical, small-molecule microarray, Cy5-labelled CALM1, plus calcium (AID 1112).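 Further: score merges spot fluorescence with signal to noise from triplicate slides.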 Particulars: Cy5-CALM1 binding fluorescence, higher = more signal.
Experiment [16] in a line: small-molecule microarray binders of probe aWnt5a, primary screen, biochemical, biotinylated probe, 635/667 nm fluorescence (AID 1113).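 Further: score merges 667 nm fluorescence intensity with signal-to-noise per printed feature.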 Particulars: higher = more signal.
Experiment [17] can be described thus: small-molecule microarray binders of probe aShh, primary screen, biochemical, biotinylated probe, 635/667 nm fluorescence (AID 1114).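 Further: probe is biotin-labelled aShh protein from a stem cell growth factor screen; measures binding of labelled protein to compounds printed on the slide; score merges feature fluorescence at 667 nm with signal-to-noise.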 The settings on record: higher = more signal.
Experiment [18] can be described thus: small-molecule microarray binders of probe aNog, primary screen, biochemical, biotinylated probe, 635/667 nm fluorescence (AID 1115).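 Further: probe is biotinylated aNog protein used at 0.15 µg/mL for 1 h at 4 C; z-score combines 667 nm fluorescence of each spot with its signal to noise.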 The settings on record: higher = more signal.
Experiment [19] has as its target Torsin-1A-interacting protein 1 (Homo sapiens) (UniProt Q5JTV8). In words: LAP1 binders from COS7 cell lysate, primary screen, small-molecule microarray, 635/667 nm fluorescence (AID 1116). The settings on record: COS7-hLAP1 lysate binding, 635 nm fluorescence, higher = more signal.
Experiment [20] deals with Alpha-bungarotoxin (Bungarus multicinctus) (UniProt P60615). The experiment in a line: alpha-bungarotoxin binders on microarray, profiling panel, artefact control for SMM control protein annotation, biochemical, small-molecule microarray, Alexa647 label, 635/667 nm fluorescence (AID 1117). The settings on record: alpha-BTX-A647 binding fluorescence, higher = more signal.

Calls of active or inactive are those of the source.

Alpha-bungarotoxin (Bungarus multicinctus), sequence (P60615 whole entry, looked up): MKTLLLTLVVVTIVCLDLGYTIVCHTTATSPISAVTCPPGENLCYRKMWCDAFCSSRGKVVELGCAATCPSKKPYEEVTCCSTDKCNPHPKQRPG
Fibroblast growth factor 10 (Homo sapiens), sequence (O15520 whole entry, looked up): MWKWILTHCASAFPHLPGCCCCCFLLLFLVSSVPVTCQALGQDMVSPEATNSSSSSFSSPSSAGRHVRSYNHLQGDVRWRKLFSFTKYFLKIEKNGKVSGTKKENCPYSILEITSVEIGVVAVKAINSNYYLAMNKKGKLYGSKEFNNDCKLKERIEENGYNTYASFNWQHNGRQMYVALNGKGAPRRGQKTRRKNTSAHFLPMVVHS
Epidermal growth factor receptor (Homo sapiens), sequence (P00533 whole entry, looked up): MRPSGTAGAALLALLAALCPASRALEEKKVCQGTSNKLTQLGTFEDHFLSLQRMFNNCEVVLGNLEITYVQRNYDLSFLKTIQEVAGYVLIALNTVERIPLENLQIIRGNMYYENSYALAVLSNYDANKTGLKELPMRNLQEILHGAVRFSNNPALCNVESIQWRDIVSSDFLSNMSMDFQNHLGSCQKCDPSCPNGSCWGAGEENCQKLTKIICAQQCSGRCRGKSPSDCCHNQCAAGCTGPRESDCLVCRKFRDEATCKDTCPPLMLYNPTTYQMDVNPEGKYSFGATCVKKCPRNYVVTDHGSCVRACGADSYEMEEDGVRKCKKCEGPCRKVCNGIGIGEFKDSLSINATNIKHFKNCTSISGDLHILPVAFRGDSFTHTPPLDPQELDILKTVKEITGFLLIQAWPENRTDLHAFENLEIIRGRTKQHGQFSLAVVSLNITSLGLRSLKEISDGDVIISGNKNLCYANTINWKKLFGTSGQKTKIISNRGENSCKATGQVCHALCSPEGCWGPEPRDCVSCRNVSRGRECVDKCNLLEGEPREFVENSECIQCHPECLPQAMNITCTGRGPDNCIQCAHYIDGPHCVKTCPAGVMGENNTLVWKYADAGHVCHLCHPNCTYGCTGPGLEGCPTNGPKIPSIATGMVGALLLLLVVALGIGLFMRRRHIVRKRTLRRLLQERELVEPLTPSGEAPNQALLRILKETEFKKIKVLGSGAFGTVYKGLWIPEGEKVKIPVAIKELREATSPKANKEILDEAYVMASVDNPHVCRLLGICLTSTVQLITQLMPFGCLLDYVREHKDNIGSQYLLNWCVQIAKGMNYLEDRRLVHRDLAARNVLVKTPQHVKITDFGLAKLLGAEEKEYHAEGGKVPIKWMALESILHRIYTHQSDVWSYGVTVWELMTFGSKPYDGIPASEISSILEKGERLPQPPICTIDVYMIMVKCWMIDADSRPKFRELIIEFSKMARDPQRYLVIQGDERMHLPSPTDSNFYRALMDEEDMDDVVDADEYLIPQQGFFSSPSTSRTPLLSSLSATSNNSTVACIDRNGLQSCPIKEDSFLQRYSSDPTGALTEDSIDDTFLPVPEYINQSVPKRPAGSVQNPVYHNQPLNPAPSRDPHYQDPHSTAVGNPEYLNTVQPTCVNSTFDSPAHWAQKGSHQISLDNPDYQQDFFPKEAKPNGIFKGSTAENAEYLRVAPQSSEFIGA
Dickkopf-related protein 1 (Homo sapiens), sequence (O94907 whole entry, looked up): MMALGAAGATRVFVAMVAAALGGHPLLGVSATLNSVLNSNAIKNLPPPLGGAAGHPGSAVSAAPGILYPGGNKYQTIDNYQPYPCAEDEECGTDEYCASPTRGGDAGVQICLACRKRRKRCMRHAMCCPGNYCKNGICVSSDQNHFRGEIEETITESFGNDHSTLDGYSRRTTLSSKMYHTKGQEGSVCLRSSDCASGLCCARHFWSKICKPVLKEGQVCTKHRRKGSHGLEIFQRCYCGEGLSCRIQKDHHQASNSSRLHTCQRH
Torsin-1A-interacting protein 1 (Homo sapiens), sequence (Q5JTV8 whole entry, looked up): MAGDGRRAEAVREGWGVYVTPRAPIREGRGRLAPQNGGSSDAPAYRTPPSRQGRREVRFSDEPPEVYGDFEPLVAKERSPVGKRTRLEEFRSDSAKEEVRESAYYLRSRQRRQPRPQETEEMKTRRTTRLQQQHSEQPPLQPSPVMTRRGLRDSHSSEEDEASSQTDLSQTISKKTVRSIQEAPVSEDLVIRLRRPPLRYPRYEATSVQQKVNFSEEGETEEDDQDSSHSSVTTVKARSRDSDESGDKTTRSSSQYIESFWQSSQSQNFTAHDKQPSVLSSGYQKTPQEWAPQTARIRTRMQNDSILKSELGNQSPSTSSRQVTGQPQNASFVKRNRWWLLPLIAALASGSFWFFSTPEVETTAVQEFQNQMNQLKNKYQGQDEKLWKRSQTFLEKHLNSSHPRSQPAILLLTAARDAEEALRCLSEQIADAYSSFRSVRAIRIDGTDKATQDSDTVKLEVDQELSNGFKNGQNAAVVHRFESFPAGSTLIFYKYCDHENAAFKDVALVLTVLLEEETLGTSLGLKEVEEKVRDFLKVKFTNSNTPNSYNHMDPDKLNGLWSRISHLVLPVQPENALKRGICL
Follistatin-related protein 3 (Homo sapiens), sequence (O95633 whole entry, looked up): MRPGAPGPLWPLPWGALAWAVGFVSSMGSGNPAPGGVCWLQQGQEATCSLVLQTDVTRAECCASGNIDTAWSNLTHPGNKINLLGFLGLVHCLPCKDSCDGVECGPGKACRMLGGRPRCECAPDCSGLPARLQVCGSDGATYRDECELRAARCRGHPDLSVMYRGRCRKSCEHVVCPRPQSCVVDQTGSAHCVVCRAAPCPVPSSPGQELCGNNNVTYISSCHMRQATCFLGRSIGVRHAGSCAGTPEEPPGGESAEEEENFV
Left-right determination factor 2 (Homo sapiens), sequence (O00292 whole entry, looked up): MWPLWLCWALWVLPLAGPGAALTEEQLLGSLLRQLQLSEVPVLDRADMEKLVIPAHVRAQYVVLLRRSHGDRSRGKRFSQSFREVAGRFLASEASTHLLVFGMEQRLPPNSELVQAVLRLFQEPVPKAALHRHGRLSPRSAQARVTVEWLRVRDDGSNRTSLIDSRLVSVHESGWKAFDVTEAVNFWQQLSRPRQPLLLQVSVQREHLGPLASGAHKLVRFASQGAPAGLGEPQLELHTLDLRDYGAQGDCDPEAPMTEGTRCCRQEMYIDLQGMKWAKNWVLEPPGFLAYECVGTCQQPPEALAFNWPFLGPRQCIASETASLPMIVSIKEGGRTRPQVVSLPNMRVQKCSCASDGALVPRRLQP

Regarding `CO[C@@H]1C=CCC(=O)N[C@@H](C)C(=O)OC[C@@H](OC)[C@H](C)C=CCC(=O)OC[C@H]1C`, the composite z-score is 1.27 in experiment [1]; -0.266 in [2]; -1.14 in [3]; 0.656 in experiment [5]; 0.808 in experiment [6]; 1.07 in [7]. Moreover, the composite z-score in experiment [8] was 1.53; in experiment [9], 1.35; in experiment [10], 1.77; in [11], -0.669; in [13], 1.48; in experiment [14] it was -1.14. The composite z-score in [15] is -1.96; in experiment [16], -0.152; in experiment [17], -0.0035; in experiment [18], 0.109; in experiment [19], 0.037; in experiment [20], 0.373. In addition, the z-score in [4] was 0.175 (inactive); in experiment [12], 0.388.

`CC(C)CON=C1[C@H]2CCn3c(=O)n(C)c(=O)n3[C@H]2[C@H](O)[C@@H]2O[C@H]12`: the composite z-score in experiment [1] is 0.59; in experiment [2] it was -0.339; in [3] it was -0.507; in [5] it was 0.401; in experiment [6], 0.481; in [7], 0.377. Further, the composite z-score in [8] is 0.703; in experiment [9], 0.708; in experiment [10], 0.283; in [11] it was 0.274; in [13], 0.494; in experiment [14], -0.0875. Also, the composite z-score in experiment [15] is -0.609; in experiment [16], -0.127; in experiment [17], 0.0796; in experiment [18], -0.232; in [19], 0.18; in [20], 0.255. For the same compound, the z-score is 0.253 (inactive) in experiment [4] and 0.104 in [12].

In the case of `CCOC(=O)[C@H](CC(C)C)NC(=O)CCC1CC(OC(=O)NCCc2ccc(F)cc2)CC2(CCCC(COC(=O)NCc3cccc(C(F)(F)F)c3)O2)O1` (stereo not given in full), the composite z-score in [1] was 0.581; in experiment [2], -0.211; in [3], -0.51; in experiment [5] it was 1.39; in experiment [6], 0.733; in experiment [7], 0.29. The composite z-score in experiment [8] is 0.814; in experiment [9], 0.532; in experiment [10], -0.257; in experiment [11], 1.38; in [13], 0.605; in experiment [14], -0.134. Besides, the composite z-score is -0.448 in experiment [15]; -0.129 in [16]; -0.154 in experiment [17]; 0.28 in [18]; 0.274 in experiment [19]; 0.342 in experiment [20]. Further, the z-score in experiment [4] is 0.478 (inactive); in experiment [12] it was -0.0709.

For `CC(=O)OC[C@H]1O[C@@H](ON=C(C)C)[C@H](OC(C)=O)[C@@H](OC(C)=O)[C@@H]1OC(C)=O`, the composite z-score in experiment [1] was -0.745; in experiment [2], -0.191; in experiment [3], 0.46; in experiment [5] it was -0.527; in experiment [6], -1.28; in experiment [7] it was -0.246. Further, the composite z-score in [8] is -1.57; in [9] it was -1.38; in experiment [10], -2.17; in experiment [11], -2.02; in experiment [13] it was 0.207; in experiment [14], -0.862. The composite z-score in experiment [15] was -0.678; in experiment [16], -0.0459; in experiment [17], -0.13; in experiment [18] it was -0.345; in experiment [19] it was -0.958; in [20], -1.3. The results for the z-score in [4] and in [12] were 0.851 (inactive) and -0.563, respectively.

For the compound `C[C@H]1CC[C@H]2C(=O)OC(COc3ccc(C(C)(C)C)cc3)CN2[C@@H]1c1ccc(Br)cc1` (stereo not given in full), the composite z-score in experiment [1] was 0.528; in experiment [2], -0.254; in experiment [3], -0.242; in [5], 0.172; in experiment [6] it was 0.364; in [7], -0.128. The composite z-score was 0.58 in experiment [8]; -0.039 in [9]; 0.451 in [10]; 1.1 in [11]; 0.0037 in experiment [13]; 0.464 in experiment [14]. Moreover, the composite z-score in experiment [15] is 0.14; in experiment [16] it was -0.277; in experiment [17], -0.0709; in experiment [18] it was -0.111; in [19], 0.0437; in experiment [20] it was 0.319. In addition, the z-score in [4] was -0.216 (inactive); in [12] it was 1.1.

For the compound `O=C1C[C@@H](O)[C@@H](O)[C@@H]2[C@@H]3C(=O)N(c4ccc(F)cc4F)C(=O)[C@@H]3CC[C@H]12`, the composite z-score is 0.88 in experiment [1]; -0.0704 in experiment [2]; -0.511 in experiment [3]; 0.514 in experiment [5]; 0.662 in experiment [6]; 0.394 in experiment [7]. In addition, the composite z-score was 0.638 in [8]; 0.597 in [9]; 0.148 in experiment [10]; 0.473 in experiment [11]; 0.681 in experiment [13]; -0.134 in experiment [14]. Moreover, the composite z-score in experiment [15] is -0.519; in experiment [16], -0.0718; in [17], -0.18; in [18], -0.213; in [19] it was 0.82; in experiment [20] it was 0.0317. Besides, the z-score was 0.759 (inactive) in [4] and -0.313 in experiment [12].
